One compound from PubChem BioAssay AID651623 (National Center for Advancing Translational Sciences (NCATS), 2012) can be followed below.

Activity calls are given as the source filed them.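 The calls were made as follows: active = inhibition of at least 60% at 114 µM; inconclusive = inhibition from 30% up to below 60% at 114 µM; inactive = inhibition below 30% at 114 µM.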

For the assay, the target named is Ubiquitin carboxyl-terminal hydrolase 8 (Homo sapiens) (UniProt P40818). Put plainly: Inhibitors of USP1/UAF1: SAR in USP8 diubiquitin SDS-PAGE gel assay. To be noted: USP8 K63 diubiquitin cleavage; series mostly up to 114 µM; inhibition: at the top concentration. The text has this: Deubiquitinating enzymes (DUBs) are a class of enzymes that can cleave isopeptide bond formed between the C-terminal carboxylate of ubiquitin and a lysine side-chain amino group on the target protein. Among them, ubiquitin specific proteases (USPs) constitute the largest DUB family. Human USPs are emerging as promising targets for pharmacological intervention because of their connection to a number of human diseases, including prostate, colon and breast cancer (1, 2), pediatric acute lymphoblastic leukemia (3), and familial cylindromatosis (4). The advantage of inhibiting USPs lies in the potential specificity of therapeutic intervention that can lead to better efficacy and reduce nonspecific side effects. In a collaboration between the University of Delaware and the NIH Chemical Genomics Center, a high-throughput screen assay was developed to screen for USP1/UAF1 inhibitors (5). […]
Ubiquitin carboxyl-terminal hydrolase 8 (Homo sapiens), sequence (P40818 whole entry, looked up): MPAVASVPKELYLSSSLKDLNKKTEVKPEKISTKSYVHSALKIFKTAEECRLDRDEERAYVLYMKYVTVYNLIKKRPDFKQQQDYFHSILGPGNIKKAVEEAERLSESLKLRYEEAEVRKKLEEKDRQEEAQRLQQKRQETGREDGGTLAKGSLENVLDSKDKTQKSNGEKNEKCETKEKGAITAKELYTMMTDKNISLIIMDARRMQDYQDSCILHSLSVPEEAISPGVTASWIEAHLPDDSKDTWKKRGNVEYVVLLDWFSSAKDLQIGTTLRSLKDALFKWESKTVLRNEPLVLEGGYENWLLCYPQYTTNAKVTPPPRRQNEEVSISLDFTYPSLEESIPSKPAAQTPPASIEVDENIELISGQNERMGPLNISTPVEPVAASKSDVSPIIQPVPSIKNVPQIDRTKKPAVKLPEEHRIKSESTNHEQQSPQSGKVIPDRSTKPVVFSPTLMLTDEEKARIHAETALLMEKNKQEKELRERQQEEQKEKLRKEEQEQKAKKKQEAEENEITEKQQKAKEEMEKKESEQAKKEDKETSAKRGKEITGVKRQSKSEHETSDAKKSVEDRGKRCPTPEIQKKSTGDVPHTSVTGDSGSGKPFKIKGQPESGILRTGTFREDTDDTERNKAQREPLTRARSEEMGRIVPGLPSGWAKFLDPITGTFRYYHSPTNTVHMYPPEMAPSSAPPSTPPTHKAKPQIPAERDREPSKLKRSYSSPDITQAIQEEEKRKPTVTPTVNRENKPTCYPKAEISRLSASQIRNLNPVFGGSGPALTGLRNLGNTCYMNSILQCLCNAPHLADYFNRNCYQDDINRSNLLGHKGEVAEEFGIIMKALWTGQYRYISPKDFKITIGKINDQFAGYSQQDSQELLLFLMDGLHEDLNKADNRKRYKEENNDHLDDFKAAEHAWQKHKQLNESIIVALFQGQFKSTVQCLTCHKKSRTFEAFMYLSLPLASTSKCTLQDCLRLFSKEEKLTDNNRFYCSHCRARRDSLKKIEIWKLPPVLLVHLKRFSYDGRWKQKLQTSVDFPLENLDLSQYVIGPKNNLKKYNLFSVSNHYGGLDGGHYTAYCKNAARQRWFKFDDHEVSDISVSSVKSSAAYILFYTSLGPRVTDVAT
The inhibition assay contains 80 nM USP8, 2 microM K63 linked diubiquitin, and inhibitors at varied concentrations (0.08 microM - 114 microM). […] The intensity of the individual diubiquitin and monoubiquitin band was quantified using Quantity One 4.3.1 (Biorad, Hercules, CA). The percentage of the conversion was determined and used to calculate the reaction rate. […]
As for `Cc1cnc(-c2ccccc2C(C)C)nc1NCc1ccc(-n2ccnn2)cc1`, the “inhibition” value is 3% (inactive).

The inhibition is the change of the read-out against control, counted positive when it falls.
